Experimental findings from PubChem BioAssay (NCI) are described below.

Among the test systems are NCI-H23 lung; NCI-H226 lung; NCI-H322M lung; HOP-62 NSCLC; NCI-H460 lung; HOP-92 NSCLC; NCI-H522 lung; A549/ATCC NSCLC; 786-0 renal; COLO 205 colon; DU-145 prostate; K-562 leukemia; MALME-3M melanoma; MDA-MB-231 breast; RXF 393 renal; SF-268 CNS; SF-295 CNS; SF-539 CNS; UACC-257 melanoma; M14 melanoma.
Experiment in all cases: NCI-60 one-dose screen, 48 h (100 = growth as untreated, 0 = no growth, -100 = all killed)
Settings in all cases: 10 µM unless noted

The structures appear in SMILES notation. Several values for one entry are separate records, joined by “and”; a condition that tells them apart may be missing. Identical values can stand only once. This is part of a sample that, as a whole, favours compounds with a hit. Of some 83,000 tested, about 20% had one in any assay.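 96-well plates, one dose, 48 hours. Percent growth reported; active if below 10.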 Activity calls are given as the source filed them.

On to `COc1cc2nc(N3CCN(C(=O)C4COc5ccccc5O4)CC3)nc(N)c2cc1OC` (stereo not given), for which the growth in the test on NCI-H23 lung was 90.1% (inactive) and 99% (inactive) and 101% (inactive); in the test with NCI-H226 lung it was 96.2% (inactive) and 96.7% (inactive) and 99.9% (inactive); in the test with NCI-H322M lung it was 123% (inactive) and 75.6% (inactive) and 99.4% (inactive); with HOP-62 NSCLC, 102% (inactive) and 96.4% (inactive) and 110% (inactive); in the test with NCI-H460 lung it was 101% (inactive) and 98.5% (inactive) and 117% (inactive); in the test with HOP-92 NSCLC, 148% (inactive) and 106% (inactive) and 124% (inactive). In addition, the growth in the test on NCI-H522 lung was 82.6% (inactive) and 84.1% (inactive); with A549/ATCC NSCLC, 102% (inactive) and 88.9% (inactive); with 786-0 renal it was 112% (inactive) and 93.5% (inactive) and 99% (inactive); in the test with COLO 205 colon, 93.6% (inactive) and 104% (inactive); in the test on DU-145 prostate, 102% (inactive) and 106% (inactive); with K-562 leukemia, 93.3% (inactive) and 96.7% (inactive). Further, the growth in the test on MALME-3M melanoma was 113% (inactive) and 83.2% (inactive) and 95.6% (inactive); with MDA-MB-231 breast it was 76.3% (inactive) and 86.2% (inactive) and 100% (inactive); with RXF 393 renal, 86.4% (inactive) and 83.4% (inactive) and 109% (inactive); in the test with SF-268 CNS, 100% (inactive) and 89.5% (inactive) and 98.6% (inactive); in the test on SF-295 CNS, 108% (inactive) and 71.1% (inactive) and 101% (inactive); with SF-539 CNS it was 115% (inactive) and 89.9% (inactive) and 102% (inactive). Further, the growth is 101% (inactive) and 106% (inactive) in the test on UACC-257 melanoma; 104% (inactive) and 96.4% (inactive) and 96.3% (inactive) in the test on M14 melanoma.
For the compound `N#C/C(=C1C=C/C(=N/O)C(Br)=C/1)c1ccccc1`, the growth in the test on NCI-H23 lung is 78.3% (inactive); in the test with NCI-H226 lung, 32% (inactive); in the test with NCI-H322M lung, 42.4% (inactive); in the test with HOP-62 NSCLC, 16.3% (inactive); with NCI-H460 lung, 8.25% (active); in the test with HOP-92 NSCLC, -6.62% (active). Further, the growth is -43.3% (active) with NCI-H522 lung; 27.6% (inactive) in the test with A549/ATCC NSCLC; 20% (inactive) in the test with 786-0 renal; 83.2% (inactive) in the test on COLO 205 colon; -13.1% (active) with DU-145 prostate; 9.55% (active) with K-562 leukemia. The growth was 67.4% (inactive) with MALME-3M melanoma; 28.1% (inactive) with MDA-MB-231 breast; 17% (inactive) in the test on RXF 393 renal; 18.8% (inactive) in the test with SF-268 CNS; -8.83% (active) in the test with SF-295 CNS; -26% (active) with SF-539 CNS. Also, the growth in the test on UACC-257 melanoma was 44.1% (inactive); in the test on M14 melanoma it was 31.9% (inactive).
With `OCCN1CCN(CCCN2c3ccccc3Sc3ccc(Cl)cc32)CC1`, the growth is 66.4% (inactive) and 80.2% (inactive) in the test on NCI-H23 lung; 96% (inactive) and 110% (inactive) in the test with NCI-H226 lung; 64.2% (inactive) and 77.5% (inactive) in the test with NCI-H322M lung; 61.4% (inactive) and 93.4% (inactive) in the test on HOP-62 NSCLC; 64.3% (inactive) and 85.1% (inactive) with NCI-H460 lung; -2.25% (active) in the test on HOP-92 NSCLC. Also, the growth was 40.5% (inactive) and 57.5% (inactive) with NCI-H522 lung; 69.8% (inactive) and 93.3% (inactive) in the test on A549/ATCC NSCLC; 53.3% (inactive) and 71.3% (inactive) in the test with 786-0 renal; -70.1% (active) and 73.3% (inactive) in the test with COLO 205 colon; 97.3% (inactive) and 95.7% (inactive) with DU-145 prostate; 13% (inactive) and 22.7% (inactive) in the test with K-562 leukemia. In addition, the growth was 16.5% (inactive) and 67.3% (inactive) with MALME-3M melanoma; 12.2% (inactive) and 81.6% (inactive) with MDA-MB-231 breast; 56.1% (inactive) and 55.3% (inactive) with RXF 393 renal; 80.8% (inactive) and 71.9% (inactive) in the test with SF-268 CNS; 52.4% (inactive) and 67.9% (inactive) with SF-295 CNS; 80.2% (inactive) and 83.4% (inactive) with SF-539 CNS. For the same compound, the growth is -43% (active) and -5.63% (active) with UACC-257 melanoma; -76.7% (active) and 50.1% (inactive) in the test with M14 melanoma.
For `COC(=O)[C@H]1CCCN1C(=O)C1CCCN1C(=O)[C@@H](Cc1ccccc1)NC(=S)Nc1cc(C(F)(F)F)cc(C(F)(F)F)c1` (stereo not given in full), the growth in the test on NCI-H23 lung is 108% (inactive) and 96.5% (inactive); in the test on NCI-H226 lung, 105% (inactive) and 87.6% (inactive); in the test on NCI-H322M lung, 142% (inactive) and 88.4% (inactive); in the test with HOP-62 NSCLC, 105% (inactive) and 97.9% (inactive); with NCI-H460 lung, 102% (inactive) and 94.5% (inactive); in the test on HOP-92 NSCLC it was 111% (inactive) and 84.9% (inactive). Also, the growth in the test with NCI-H522 lung was 98.6% (inactive) and 78.1% (inactive); in the test on A549/ATCC NSCLC, 97.2% (inactive) and 71.4% (inactive); in the test with 786-0 renal, 105% (inactive) and 99.2% (inactive); with COLO 205 colon, 121% (inactive) and 91.4% (inactive); with DU-145 prostate, 117% (inactive) and 91.4% (inactive); in the test on K-562 leukemia, 103% (inactive) and 65.2% (inactive). In addition, the growth with MALME-3M melanoma was 109% (inactive) and 98.8% (inactive); in the test on MDA-MB-231 breast it was 95.9% (inactive) and 75.4% (inactive); with RXF 393 renal, 108% (inactive) and 84.8% (inactive); in the test with SF-268 CNS, 105% (inactive) and 86.9% (inactive); in the test with SF-295 CNS, 89.4% (inactive); with SF-539 CNS, 102% (inactive) and 96.1% (inactive). The growth in the test on UACC-257 melanoma was 108% (inactive) and 95.4% (inactive); with M14 melanoma, 113% (inactive) and 105% (inactive).
For the compound `O=C(c1ccc(Cl)cc1)C(NCCO)c1ccc(Cl)cc1` (stereo not given), the growth is 90.7% (inactive) and 90.4% (inactive) in the test with NCI-H23 lung; 93.2% (inactive) and 106% (inactive) in the test with NCI-H226 lung; 86.4% (inactive) and 93.6% (inactive) in the test with NCI-H322M lung; 87.5% (inactive) in the test on HOP-62 NSCLC; 100% (inactive) and 114% (inactive) in the test with NCI-H460 lung; 72.9% (inactive) and 89.4% (inactive) with HOP-92 NSCLC. The growth in the test with NCI-H522 lung is 92.8% (inactive) and 89.3% (inactive); in the test on A549/ATCC NSCLC, 96.8% (inactive) and 93.8% (inactive); in the test on 786-0 renal, 97.8% (inactive) and 93.3% (inactive); in the test with COLO 205 colon, 112% (inactive) and 122% (inactive); in the test on DU-145 prostate it was 108% (inactive) and 109% (inactive); with K-562 leukemia, 90.3% (inactive) and 105% (inactive). Further, the growth was 90.2% (inactive) and 102% (inactive) with MALME-3M melanoma; 96.3% (inactive) and 97.8% (inactive) in the test on MDA-MB-231 breast; 94.9% (inactive) and 108% (inactive) in the test with RXF 393 renal; 99% (inactive) and 85.8% (inactive) in the test on SF-268 CNS; 96.8% (inactive) and 103% (inactive) in the test with SF-295 CNS; 114% (inactive) and 103% (inactive) with SF-539 CNS. Also, the growth with UACC-257 melanoma was 100% (inactive) and 101% (inactive); in the test on M14 melanoma, 101% (inactive) and 104% (inactive).
For `Cc1nn(-c2ccc(Cl)cc2)c2ncnc(N/N=C/c3ccccc3O)c12`, the growth in the test on NCI-H23 lung is 37% (inactive) and 18.5% (inactive); in the test with NCI-H226 lung, 52.8% (inactive) and 27.9% (inactive); in the test with NCI-H322M lung it was 33.3% (inactive) and 7.57% (active); in the test on HOP-62 NSCLC it was 7.93% (active) and 9.97% (active); with NCI-H460 lung it was 5.04% (active) and 1.12% (active); in the test with HOP-92 NSCLC it was 44.1% (inactive) and 26.6% (inactive). The growth was 23.3% (inactive) in the test on NCI-H522 lung; 9.46% (active) and 12.8% (inactive) in the test on A549/ATCC NSCLC; 8.99% (active) and 6.59% (active) in the test with 786-0 renal; 18.7% (inactive) and 4.16% (active) in the test with COLO 205 colon; 19.1% (inactive) and 21% (inactive) in the test on DU-145 prostate; 18.5% (inactive) and 14.7% (inactive) in the test with K-562 leukemia. Further, the growth is 48.7% (inactive) and 0.643% (active) in the test on MALME-3M melanoma; 32.6% (inactive) and 32.4% (inactive) in the test on MDA-MB-231 breast; 25.7% (inactive) and 14.5% (inactive) in the test on RXF 393 renal; 9.67% (active) and 7.69% (active) in the test with SF-268 CNS; 24.5% (inactive) and 10% (inactive) in the test on SF-295 CNS; 14% (inactive) and 4.62% (active) in the test with SF-539 CNS. Besides, the growth is -3.7% (active) and 9.92% (active) in the test with UACC-257 melanoma; 0.303% (active) in the test with M14 melanoma.
For the compound `CC(=O)Nc1cc(S(=O)(=O)O)cc2cc(S(=O)(=O)O)c(N=Nc3ccccc3)c(O)c12`, the growth is 96.3% (inactive) and 101% (inactive) in the test with NCI-H23 lung; 99.7% (inactive) and 105% (inactive) in the test with NCI-H226 lung; 112% (inactive) and 91.9% (inactive) in the test on NCI-H322M lung; 140% (inactive) and 98.6% (inactive) in the test with HOP-62 NSCLC; 104% (inactive) and 103% (inactive) in the test with NCI-H460 lung; 82% (inactive) and 102% (inactive) in the test with HOP-92 NSCLC. Further, the growth with NCI-H522 lung was 112% (inactive) and 82.3% (inactive); in the test on A549/ATCC NSCLC, 108% (inactive) and 97% (inactive); with 786-0 renal, 106% (inactive) and 103% (inactive); in the test on COLO 205 colon it was 99.7% (inactive) and 109% (inactive); in the test with DU-145 prostate, 118% (inactive) and 114% (inactive); in the test on K-562 leukemia, 107% (inactive) and 84.6% (inactive). The growth was 110% (inactive) and 99.4% (inactive) in the test on MALME-3M melanoma; 100% (inactive) and 104% (inactive) in the test with MDA-MB-231 breast; 107% (inactive) and 113% (inactive) in the test on RXF 393 renal; 107% (inactive) and 100% (inactive) in the test on SF-268 CNS; 105% (inactive) and 110% (inactive) with SF-295 CNS; 105% (inactive) with SF-539 CNS. For the same compound, the growth in the test on UACC-257 melanoma is 115% (inactive) and 94.5% (inactive); in the test on M14 melanoma, 103% (inactive) and 97.8% (inactive).
